Compound activity: PubChem, National Center for Advancing Translational Sciences (NCATS)
The full list was thinned out, with hits kept by preference.
HT1080 IDH1KD tx = HT-1080 IDH1 knockdown cell toxicity (counter line) | HT-1080 IDH1 knockdown viability, ATP luminescence, 48 h | Potency, µM (titrated, usually from 46.1 µM), inactives show at the top dose activity, negative = toxicity, hits mostly cytotoxic | hit rate 2% among 360,000 | AID 686971;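 note: potency is the fitted concentration of half-maximal effect; 0% = DMSO wells and -100% = cell-free medium wells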
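Using the IDH1-knockdown HT-1080 line run in the same batch and compound series as the NT line, viability after 48 h at 37 °C was determined by CellTiter-Glo luminescence and expressed as % activity.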
ALOX12 inh = blocks human arachidonate 12S-lipoxygenase; Potency, µM (series often up to 108 µM), without a hit: at the highest dose activity change, negative = inhibition, usual class: inhibitors; P18054; AID 1671190; hit rate 1.1% among 580,000; purified 12hLO, xylenol orange hydroperoxide absorbance; note: potency is the fitted concentration of half-maximal effect
Target sequence (P18054 whole entry, looked up): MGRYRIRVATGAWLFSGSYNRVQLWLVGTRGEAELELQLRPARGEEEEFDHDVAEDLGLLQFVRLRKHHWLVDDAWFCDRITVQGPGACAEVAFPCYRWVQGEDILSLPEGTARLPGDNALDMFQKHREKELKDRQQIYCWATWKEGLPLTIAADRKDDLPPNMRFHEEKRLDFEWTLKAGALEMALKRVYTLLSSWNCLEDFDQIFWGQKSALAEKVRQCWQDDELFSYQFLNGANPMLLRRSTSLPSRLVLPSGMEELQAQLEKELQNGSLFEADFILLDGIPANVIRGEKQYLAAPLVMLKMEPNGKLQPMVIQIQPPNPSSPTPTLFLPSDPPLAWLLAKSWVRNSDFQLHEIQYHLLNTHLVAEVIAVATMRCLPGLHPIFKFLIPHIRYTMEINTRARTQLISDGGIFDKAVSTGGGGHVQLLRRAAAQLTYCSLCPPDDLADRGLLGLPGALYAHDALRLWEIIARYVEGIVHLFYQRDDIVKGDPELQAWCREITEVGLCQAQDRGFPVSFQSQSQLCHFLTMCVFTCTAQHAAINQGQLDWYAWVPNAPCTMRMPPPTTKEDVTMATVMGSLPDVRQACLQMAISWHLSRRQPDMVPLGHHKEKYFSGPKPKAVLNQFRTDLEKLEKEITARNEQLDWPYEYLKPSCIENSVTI
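Purified human 12hLO (150 nM final) in 25 mM Hepes, 0.01% Triton X-100, pH 7.0 was preincubated 15 min at room temperature with compound. Then 40 uM arachidonic acid was added, 30 min. Hydroperoxide was read by Fe-XO absorbance ratio 573/405 nm.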
IL1B secr inh = inflammasome signaling inhibition, IL-1 beta readout. activity change, % at 57.5 µM. THP-1 LPS/ATP IL-1B secretion, AlphaLISA, 16 h; stronger effect = lower value. AID 743279. hit rate 4.7% among 360,000; in the data active = activity change below about -50%; inconclusive = mostly about -30% to -49%
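THP-1 cells pretreated 1 hr with compounds (up to 57.5 uM final), then stimulated with LPS (250 ng/mL final) plus ATP (1.25 mM final); secreted IL-1B measured by AlphaLISA after 16 hr, decreased signal indicating inhibition.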
HT1080NT lethal = kills 2HG-producing HT-1080-NT fibrosarcoma cells; HT-1080-NT fibrosarcoma viability, CellTiter-Glo ATP luminescence, 48 h; Potency, µM (series often up to 46.1 µM), for the others: at the top dose activity, negative = less viability, usual class: cytotoxic; hit rate 1.6% among 360,000; AID 686970;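 note: NT is the 2HG producing partner of a matched IDH1 knockdown line; potency is the fitted concentration of half-maximal effect; 0% = DMSO-treated cells and -100% = media-only wells without cells; nearly all actives have a fitted effect of over 55% in size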
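Viability of the 2HG-overproducing fibrosarcoma line after 48 hours of compound exposure at 37 degrees C was determined by luminescence with CellTiter-Glo, and concentration-effect curves were then fitted and categorized.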
TDP1 cell noCPT = qHTS for Inhibitors of human tyrosyl-DNA phosphodiesterase 1 (TDP1): qHTS in cells in absence of CPT. DT40 Tdp1-/- hTDP1 cells, no CPT, ATP luminescence, 48 h. hit rate 15% among 420,000. Potency, µM (doses to about 46.2 µM), without a hit: top-dose activity change, negative = growth inhibition, hits mostly inhibitors. AID 686978, 2013; note: potency is the fitted concentration of half-maximal effect; nearly all actives have a fitted effect of over 55% in size
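Readout: luminescence from CellTiter-Glo after 30 min in the dark at RT. Cells: DT40 Tdp1-/- with stable hTDP1, 400/well. Exposure: compounds alone, ≥48 hr, 37 °C.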
DT40 TDP1 CPT = growth inhibition of DT40 Tdp1-/-;hTDP1 cells with camptothecin (screen for TDP1 inhibitors); chicken DT40 Tdp1-/-;hTDP1 cells + 20 nM CPT, ATP luminescence, 48 h; Potency, µM (titrated, usually from 46.2 µM), inactives show at the highest dose activity change, negative = growth inhibition, hits mostly inhibitors; hit rate 12% among 420,000; AID 686979; note: potency is the fitted concentration of half-maximal effect; nearly all actives have a fitted effect of over 55% in size
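Cell growth measured by CellTiter-Glo luminescence after a minimum 48 h, 37 C compound exposure with 20 nM CPT in Tdp1-knockout DT40 cells stably expressing hTDP1, seeded 400/well; qHTS titration format.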
* hit, by the source's call; ? = inconclusive; . = no result given; [ ] = another dose, or the depositor's remark. Unless noted, calls come from the whole dose curve; as a rule, active = well fitted curve in the direction sought with a large enough effect; inconclusive = small, poorly fitted or top-dose-only effect, or another doubt; inactive = no such curve, though single readings can be large; an effect the other way counts as inactive or inconclusive. Unless noted, % is set by controls: 0 for no effect and ±100 for the full control effect.

SMILES | HT1080 IDH1KD tx | ALOX12 inh | IL1B secr inh | HT1080NT lethal | TDP1 cell noCPT | DT40 TDP1 CPT
CCCOc1ccc(NC(=O)CC2C(=O)N(CC)C(=S)N2CCCN2CCN(Cc3ccccc3)CC2)cc1 (stereo unspecified) | 16µM* | ? | -100* | 16µM* | 15µM* | 15µM*
O=C1C2C3C=CC(CC3)C2C(=O)N1/N=C/c1ccc(O)c(O)c1 (stereo unspecified) | -16% | -28% | 29 | 1% | ? | -14%
CCOC(=O)c1c(C)oc2nc(C)nc(NCCc3ccc(S(N)(=O)=O)cc3)c12 | . | -16% | . | . | 15µM* | 23µM*
Cc1cccc(CN2CCc3c([nH]c4ccccc34)C2)c1 | -25% | 19% | ? | -23% | 18µM* | 21µM*
COCCC(=O)N1CCCC(CCC(=O)NCc2ccc(F)c(F)c2)C1 (stereo unspecified) | -1% | -8% | 0 | 10% | -5% | -19%
COc1ccc(NC(=O)CN2CCN(C(C)=O)CC2)cc1S(=O)(=O)N1CCOCC1 | 17% | -36% | 34 | 4% | 2% | 1%
COc1nc(NCCN2CCOCC2)nc(Nc2ccccc2)n1 | 5% | 39% | 8 | 9% | 8% | 27%
CCn1c2c(c(=O)n3ncc(C(=O)Nc4cc(Cl)ccc4C)c13)CN(Cc1ccc(OC)cc1)CC2 | . | -28% | . | . | 21µM* | ?
COc1cc(OC)cc(C(=O)NCC(=O)OCC(=O)/C=C2/N(C)c3ccccc3C2(C)C)c1 | -10% | -7% | -60* | ? | 16µM* | ?
O=C1N/C(=C/c2ccsc2)C(=O)N1c1ccccc1 | 12% | 6% | -54* | 25% | 13% | -1%
Cn1cnc([N+](=O)[O-])c1Oc1cccc(O)c1 | -23% | -16% | -105* | -7% | 23µM* | ?
CCc1ccc2oc(=O)cc(CN3CCN(CC(=O)N4CCCCC4CC)CC3)c2c1 (stereo unspecified) | . | 3% | . | . | . | .
CCC(=O)NC(C)c1cc(Cl)c2ccccc2c1O (stereo unspecified) | . | 1% | . | . | . | .
COC(=O)C1CCN(C(=O)c2cc(-c3ccccc3)nc3ccccc23)CC1 | . | -1% | . | . | . | .
CCOC(=O)c1sc(NN=C(C(=O)OC)C(=O)OC)c(C(=O)OCC)c1C | 0% | -11% | -13 | -21% | ? | ?
Cc1noc(C)c1S(=O)(=O)N(C)C[C@H]1Oc2c(NC(=O)Nc3ccc(C(F)(F)F)cc3)cccc2C(=O)N([C@H](C)CO)C[C@@H]1C | ? | -2% | -21 | -19% | 23µM* | -106%
COc1ccc2c(c1)c(C(C)=O)c(C)n2CCc1ccc(OC)c(OC)c1 | 1% | -6% | -4 | 4% | -13% | -3%
CN(C)Cc1ccccc1-c1nc(NCc2cccs2)c2ccccc2n1 | . | -1% | . | . | 21µM* | 21µM*
CC(=O)NNC(=O)c1[nH]c2ccc(Cl)cc2c1-c1ccccc1 | ? | 133% | 7 | -28% | ? | -27%
Cc1cc(C)cc(NS(=O)(=O)CCCS(=O)(=O)Nc2cc(C)cc(C)c2)c1 | 21µM* | -22% | -81* | ? | ? | ?
C[C@H](CO)N1C[C@H](C)[C@@H](CN(C)Cc2ccc(Cl)c(Cl)c2)Oc2c(NS(=O)(=O)c3ccc(F)cc3)cccc2C1=O | ? | -14% | -82* | ? | 23µM* | ?
CCc1ccccc1Nc1nc(N)nc(CSc2nnc(C3CC3)n2C)n1 | . | 10% | . | . | . | .
Cc1nc(-c2ccc(C)c(N3CCN(C(=O)Nc4ccc(Br)cc4)CC3)c2)no1 | . | -23% | . | . | 21µM* | ?
COc1ccc(NC(=O)CC2Nc3cc(C)c(C)cc3NC2=O)c(OC)c1 (stereo unspecified) | . | -1% | . | . | . | .
Cn1cc(C(=O)NC2(C)CCS(=O)(=O)C2)c2ccccc21 (stereo unspecified) | . | 13µM* | . | . | . | .
SMILES | HT1080 IDH1KD tx | ALOX12 inh | IL1B secr inh | HT1080NT lethal | TDP1 cell noCPT | DT40 TDP1 CPT
COc1ccc(S(=O)(=O)c2ccc(OC)cc2)cc1 | -4% | 0% | -11 | 0% | -28% | ?
CCOc1ccc(NC(=O)CC2C(=O)N(CC)C(=S)N2CCN2CCOCC2)cc1 (stereo unspecified) | 10% | -2% | 1 | -1% | ? | ?
COc1ccc(C2NC(c3ccc(OC)cc3)C(C)C(=O)C2C)cc1 (stereo unspecified) | 7% | 12% | 0 | -1% | ? | -21%
CC(C)C(C)NC(=O)COc1ccc(OCc2ccccc2)cc1 (stereo unspecified) | -3% | 15% | 23 | -6% | ? | ?
Cc1ccccc1S(=O)Cc1ccc(C(=O)NCc2ccccc2Cl)o1 (stereo unspecified) | . | -18% | . | . | ? | 21µM*
Cc1ccc(NC(=S)NC(NC(=O)c2ccccc2C)C(Cl)(Cl)Cl)c(C)c1 (stereo unspecified) | ? | 35µM* | -25 | ? | ? | ?
Cc1ccc(C(=O)c2c(N)c(-c3nc4ccccc4[nH]3)c3ccccn23)cc1 | . | 29% | . | . | . | .
CC(C)COc1ccc(C(=O)N2CCCCC2CCN2CCCCCC2)cc1 (stereo unspecified) | . | 7.1µM* | . | . | . | .
O=c1cc(-c2ccc(Cl)cc2)oc2ccc(F)cc12 | . | 3% | . | . | . | .
O=C1/C(=C/N(C(=O)c2ccco2)c2ccc(Br)cc2)Sc2ccccc21 | ? | . | -14 | ? | 15µM* | ?
Fc1ccc(-c2noc(-c3ccccc3)n2)cc1 | . | 3% | . | . | . | .
C#CCOCCOCCOCCNc1nc(N2CCN(C(=O)CCCCCCCCCCNC(=O)Cn3cc(CCCCCN)nn3)CC2)nc(N2CCN(C(=O)CCCCCCCCCCNC(=O)[C@H]([C@@H](C)CC)n3cc(CCCCN=C(N)N)nn3)CC2)n1 | ? | . | -110* | ? | ? | 21µM*
Cc1nc2c3cc(F)ccc3n(Cc3ccccc3F)c2s1 | 18µM* | -16% | 8 | 21µM* | ? | 7.3µM*
Cc1ccc(-c2nn(C)c(=O)c3ccccc23)cc1S(=O)(=O)NCCCO | . | 33% | . | . | . | .
COc1ccc(CC(=O)Nc2ncc([N+](=O)[O-])s2)cc1OC | -1% | 35µM* | 106 | -1% | ? | ?
O=C(Cn1cnc2cc([N+](=O)[O-])ccc2c1=O)Nc1ccccc1-c1ccccc1 | 0% | 20% | 0 | 0% | ? | 23µM*
CCSc1ccc([C@@H]2[C@@H]3C(=O)N(CC)C(=O)[C@@H]3[C@]3(C(=O)OC)CCCN23)cc1 | 12% | ? | 16 | -1% | 23µM* | ?
O=C(Nc1nnc(-c2ccc(Cl)s2)o1)C1CCCCC1 | -7% | -2% | -13 | -8% | ? | 15µM*
COc1ccc(/C=N/n2c(SC)nnc2-c2ccccc2)c(OC)c1OC | ? | 1% | -9 | -16% | 2.1µM* | 3.3µM*
COCCN(Cc1nc(-c2ccc(-c3ccccc3)cc2)oc1C)C(C)C | -7% | 71% | 13 | -13% | 21µM* | 15µM*
O=C(NCC(=O)N(c1ccccc1)C1(C(=O)NC2CCCCC2)CCCCC1)c1ccccc1 | . | 17% | . | . | . | .
